A selection: hits, their analogues and other compounds. The true share with any hit is near 0.99%.
BLM inh: qHTS Assay for Inhibitors of Bloom's syndrome helicase (BLM); RecQ-like DNA helicase BLM (Homo sapiens), P54132; recombinant BLM DNA unwinding, fluorescence dequenching; Potency, µM (series often up to 56.1 µM), for inactives: top-dose activity change, negative = inhibition, actives largely listed as inhibitors; actives 0.2% (n = 350,000); AID 2528, 2010;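 also: plate controls were vehicle for no effect and no enzyme for full effect; nearly all actives have a fitted effect of over 35% in size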
WRN helicase inh: qHTS for Inhibitors of WRN Helicase; WRN helicase unwinding, fluorescent forked duplex, kinetic; actives 0.46% (n = 360,000); Potency, µM (highest dose often 114 µM), inactives show top-dose activity change, negative = inhibition, actives largely listed as inhibitors; also: nearly all actives have a fitted effect of over 55% in size
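Kinetic fluorescence helicase assay: unwinding of a quenched forked DNA duplex (100 nM final) with 2 mM ATP final raises red fluorescence (525/598 nm). Compounds sat 15 min at room temperature with 20 nM WRN beforehand.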
L3MBTL1 block: qHTS Assay for the Inhibitors of L3MBTL1; Potency, µM (titrated, usually from 57.1 µM), for inactives: at the top dose activity, negative = inhibition, hits mostly inhibitors; AlphaScreen L3MBTL1–H3K9me1 peptide binding; actives 0.66% (n = 230,000); AID 485360, 2010; also: nearly all actives have a fitted effect of over 60% in size
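Displacement of a biotinylated histone H3(1-15) peptide monomethylated at Lys9 (75 nM) from L3MBTL1 (50 nM) was measured by AlphaScreen after a 30 min room-temperature compound incubation; cefsulodin titration served as intraplate control.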
RECQ1 inh-1: qHTS Assay for Inhibitors of RecQ-Like Dna Helicase 1 (RECQ1); ATP-dependent DNA helicase Q1 (Homo sapiens), P46063; RECQ1 DNA unwinding, red fluorescence kinetic read; actives 0.54% (n = 240,000); Potency, µM (highest dose often 57.3 µM), without a hit: top-dose activity, negative = inhibition, usual class: inhibitors;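 also: plate controls were vehicle for no effect and no enzyme for full effect; nearly all actives have a fitted effect of over 30% in size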
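RECQ1T1 50 nM; forked duplex (20 bp + 30-nt ss tails) 200 nM, ATP 2 mM final; pH 8.0, 2 mM MgCl2, 2.5 ug/ml poly(dI-dC); 15 min compound preincubation; discontinuous kinetic read over 2 h at RT.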
FEN1 inh: qHTS Assay for the Inhibitors of Human Flap endonuclease 1 (FEN1); Recombinant FEN1 flap cleavage, fluorescence, 15 min; Potency, µM (highest dose often 114 µM), inactives show at the highest dose activity change, negative = inhibition, hits mostly inhibitors; actives 0.35% (n = 390,000); also: nearly all actives have a fitted effect of over 65% in size
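Quantitative HTS format: each compound was titrated, incubated with 10 nM nuclease for 15 min at room temperature, then challenged with flap substrate at 50 nM final. Signal change over 15 min gave concentration–effect curves.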
RECQ1 conf: Confirmation qHTS Assay for Inhibitors of RecQ-Like Dna Helicase 1 (RECQ1). RECQ1 helicase DNA unwinding, fluorescence. actives 28% (n = 610). Potency, µM (titrated, usually from 229 µM), for the others: at the highest dose activity change, negative = inhibition, most hits filed as inhibitors. shares compounds with RECQ1 inh-1; also: nearly all actives have a fitted effect of over 45% in size
RECQ1 ADP FP: Counterscreen for RECQ1 Inhibitors: ADP Fluorescence Polarization Displacement Assay | shares compounds with RECQ1 inh-1 | ADP fluorescence polarization displacement counterscreen | Potency, µM (titrated, usually from 228 µM), for inactives: top-dose activity change, negative = inhibition, hits mostly inhibitors | actives 27% (n = 530); also: nearly all actives have a fitted effect of over 45% in size
RECQ1 inh-2: Confirmation qHTS Assay for Inhibitors of RecQ-Like Dna Helicase 1 (RECQ1) - Round 2 Cherry Picks; recombinant RECQ1 DNA unwinding, red fluorescence; AID 504841, 2011; shares compounds with RECQ1 inh-1; Potency, µM (top dose mostly 119 µM), inactives show at the top dose activity, negative = inhibition, most hits filed as inhibitors; actives 15% (n = 1,100); also: nearly all actives have a fitted effect of over 50% in size
Active calls of the source: *; i = inactive; u = inconclusive; x = no result shown; + = active, no number; [ ] = another dose, or the depositor's remark. Calls follow the shape of the dose curve; as a rule, active = well fitted curve in the direction sought with a large enough effect; inconclusive = small, poorly fitted or top-dose-only effect, or another doubt; inactive = no such curve, though single readings can be large; an effect the other way counts as inactive or inconclusive. Unless noted, % is scaled to controls: 0 for no effect and ±100 for the full control effect; potency is read from the fitted curve at half-maximal effect.

SMILES	BLM inh	WRN helicase inh	L3MBTL1 block	RECQ1 inh-1	FEN1 inh	RECQ1 conf	RECQ1 ADP FP	RECQ1 inh-2
COc1ccc(Br)cc1C(=O)N/N=C/c1ccc2c(c1)n(C)c(=O)n2C	-1%	-6%	4%	-6%	7%	x	x	x
CCOC(=O)C1=C(c2ccccc2)N=c2s/c(=C\c3ccc(O)cc3)c(=O)n2C1c1cccs1 (centres undefined)	-12%	u	-2%	u	u	x	x	16µM*
COc1ccc2c(c1)-c1c(sn(-c3ccc(OC)c(OC)c3)c1=S)C(C)(C)N2	-14%	-1%[57.1 µM]	u	-8%	7%	x	x	x
COCCN(CCOC)S(=O)(=O)c1ccc(C(=O)Nc2sc3c(c2C(N)=O)CCCCC3)cc1	-2%	-8%	10%	-2%	-3%	x	x	x
Cc1cccc(-c2nnc3sc(-c4ccccc4C)nn23)c1	-8%	-18%	5%	-3%	u	x	x	x
O=[N+]([O-])c1ccc2nc(Cl)nc(-c3ccccc3)c2c1	-1%	-10%	x	x	-21%	x	x	x
Cc1cccc(N2CCN(C(=O)c3ccccc3NC(=O)C3CC=CCC3C(=O)O)CC2)c1 (centres undefined)	-1%	3%	x	i	4%	12%	-6%	x
O=C1NC(=S)N/C1=C/c1ccc(-c2c(Br)cc([N+](=O)[O-])cc2Br)o1	-15%	x	u	-29%	x	x	x	x
NS(=O)(=O)c1cccc(NC(=O)c2cccc(N3C(=O)c4ccccc4C3=O)c2)c1	x	2%	1%	x	-8%	x	x	x
Cc1noc(C)c1COc1ccc(C(=O)Nc2ccccc2)cc1	-2%	-8%	x	-13%	0%	2%	u	x
CN(Cc1ccccc1)C(=O)CCS(=O)(=O)c1ccc2c(c1)oc(=O)n2C	2%	3%	x	x	22%	x	x	x
N#CC1=C(N)n2c(s/c(=C\c3ccco3)c2=O)=C(C#N)C1c1ccco1 (centres undefined)	-6%	40µM*	25µM*	8.9µM*	45µM*	x	x	-31%
O=C(CCCN1C(=O)/C(=C\c2ccccc2)SC1=S)N1CCOCC1	x	-35%	-7%	x	-15%	x	x	x
Cc1ccc2sc(C)[n+](CCCS(=O)(=O)[O-])c2c1	-4%	u	x	3.5µM*	-2%	9%[114 µM]	8%[91.9 µM]	x
CC[C@]1(O)C[C@@H]2CN(CCc3c([nH]c4ccccc34)[C@@](C(=O)OC)(c3cc4c(cc3OC)N(C)C3[C@]45CCN4CC=C[C@](CC)(C45)[C@@H](OC(C)=O)[C@]3(O)C(=O)OC)C2)C1 (some centres undefined)	x	x	x	-14%	x	x	x	x
COCCNc1nc(NCCOC)c2sc(-c3ccccc3)cc2n1	x	3%	x	x	x	x	x	x
CC(C)[C@H](NC(=O)OCc1ccccc1)C(=O)OCC(=O)N1CCN(c2ccccc2)CC1	x	2%	-5%	x	0%	x	x	x
COc1ccc(-n2c(N)c(C(=O)NCC3CCCO3)c3nc4ccccc4nc32)c(OC)c1 (centres undefined)	-10%	-9%	1%	u	-16%	x	x	-20%
CCOc1cc(NC(=O)c2cnccn2)c(OCC)cc1NC(=O)c1cccc(F)c1	-1%	x	1%	-2%	x	9%	u	x
CC(=O)N=c1sc2ccccc2n1C	1%	3%	-2%	-12%	6%	x	x	x
CCOC(=O)C1(CCc2ccccc2)CCN(C(=O)C2CCCO2)CC1 (centres undefined)	-2%	4%	4%	u	-15%	x	x	2%
N#C/C(=C/c1ccccc1)c1nn(CCO)c(N)c1C#N	-7%	-5%	-2%	-3%	5%	x	x	x
COc1ncc2nc(C)c(=O)n(C3CC3)c2n1	34%	x	x	i	x	x	x	x
O=C1OC(c2cccs2)=N/C1=C\c1ccc(-c2ccccc2Cl)o1	-13%	-28%	-5%	-12%	4%	x	x	x
CCN1CCCC1CNC(=O)c1cc2c(-c3cccc(OC)c3)nn(C)c2s1 (centres undefined)	131%	59%	-1%	26%	u	x	x	x
SMILES	BLM inh	WRN helicase inh	L3MBTL1 block	RECQ1 inh-1	FEN1 inh	RECQ1 conf	RECQ1 ADP FP	RECQ1 inh-2
CC(=O)Nc1ccc(NCc2nnc3n2CCCCC3)cc1	-4%	x	x	x	-1%	x	x	x
Cc1[nH][nH]c(=O)c1C(c1ccc(-c2ccc(C(=O)O)cc2)o1)c1c(C)[nH][nH]c1=O	-4%	u	u	11µM*	-21%	-3%[114 µM]	x	-8%
COc1ccccc1CNc1nc(-c2ccc3c(c2)OCO3)nc2ccccc12	-17%	x	x	u	x	x	x	-13%
COc1ccccc1N1CCN(CC(=O)Nc2cccc(F)c2)CC1	-2%	-6%	2%	-14%	0%	x	x	x
CC(Oc1ccccc1)C(=O)N[C@@H]1C(=O)N2[C@@H]1SC(C)(C)[C@@H]2C(=O)OCc1ccccc1 (some centres undefined)	x	x	x	x	-15%	x	x	x
O=C(O)/C(=C\c1ccccc1Cl)c1ccc(S(=O)(=O)N2CCCCC2)s1	-16%	-14%[57.1 µM]	-11%	3%	-5%	126µM*	-9%	x
COc1ccc(CC(=O)NCC2CCCN(Cc3ccc(OC(F)(F)F)cc3)C2)cc1 (centres undefined)	1%	14%	12%	x	-15%	x	x	x
O=C(O)CCC(NC(=O)C1CCCN1C(=O)OCc1ccccc1)C(=O)O (centres undefined)	3%	0%	21%	-19%	12%	3%	u	x
O=C(O[C@@H]1Cc2c(O)cc(O)cc2OC1c1ccc(O)c(O)c1)c1cc(O)c(O)c(O)c1 (some centres undefined)	-26%	x	x	0.71µM*	x	2.8µM*	u	x
O=C(O)CCCCn1c(SCc2ccccc2Cl)nc2ccsc2c1=O	-1%	1%	x	-9%	8%	10%	3%	x
CCN1CCN(C(c2ccccc2F)c2c(O)cc(C)n(CCOC)c2=O)CC1 (centres undefined)	-1%	x	x	x	-20%	x	x	x
CCOc1cccc(NC(=O)c2ccc(S(=O)(=O)N3CCCC3)cc2)c1	-3%	-3%	x	13µM*	-22%	x	x	-19%
C=CCN1C(=O)c2ccc(C(=O)OCC(=O)N(C)C3CCCCC3)cc2C1=O	1%	-4%	x	i	-11%	x	x	x
CC1(C)CC(=O)C(N=Nc2cc(C(F)(F)F)ccc2Cl)=C(O)C1	-2%	3%	-10%	1%	12%	x	x	x

Screens: PubChem, National Center for Advancing Translational Sciences (NCATS)
